Compound activity as filed in PubChem BioAssay.
BRCA1 expr up: activators of BRCA1 expression | MCF7-BRCA1-FFLuc reporter, luminescence, 48 h; response scale: scaled: vehicle 0%, 10 µM genistein 100% | Potency, µM (series often up to 46.1 µM), inactives show at the top dose activation, actives largely listed as activators | 380,000 tested, 1.1% active | AID 624202; also: nearly all actives have a fitted effect of over 80% in size
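Luminescence from a BRCA1-driven firefly luciferase in MCF7 cells was read after 48 h compound exposure at 37 C. Data normalized against DMSO and a 10microM genistein activation control, then curve-fitted across the titration.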
GLP-1R inv ag: GLP-1 receptor (human) inverse agonism; HEK293 GLP-1R CRE-luciferase, luminescence, 24 h; GLP-1R form is constitutively active; Potency, µM (series often up to 38.3 µM), for inactives: at the top dose activity change, negative = inhibition, usual class: inhibitors; 410,000 tested, 1.6% active; also: % is scaled to controls: 0 for no effect and ±100 for the full control effect; nearly all actives have a fitted effect of over 55% in size
Target sequence (P43220 whole entry, looked up): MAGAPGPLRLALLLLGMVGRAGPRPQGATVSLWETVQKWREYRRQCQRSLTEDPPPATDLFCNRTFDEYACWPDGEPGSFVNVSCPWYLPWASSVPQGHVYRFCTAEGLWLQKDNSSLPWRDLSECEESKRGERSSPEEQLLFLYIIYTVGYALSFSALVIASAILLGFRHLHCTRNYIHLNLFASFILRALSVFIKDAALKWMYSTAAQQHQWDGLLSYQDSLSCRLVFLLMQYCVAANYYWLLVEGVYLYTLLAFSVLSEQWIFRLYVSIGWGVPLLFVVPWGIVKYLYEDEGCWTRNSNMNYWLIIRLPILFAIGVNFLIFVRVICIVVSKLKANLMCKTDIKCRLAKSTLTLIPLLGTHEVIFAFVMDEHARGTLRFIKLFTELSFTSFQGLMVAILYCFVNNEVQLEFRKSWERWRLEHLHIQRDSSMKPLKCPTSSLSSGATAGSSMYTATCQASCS
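Using stably transfected HEK293 (constitutively active GLP-1R, cAMP-luciferase reporter), compounds were incubated 24 hr and luciferase measured by luminescence.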
Integrin act MD: activators of alpha7 integrin expression for muscular dystrophy; alpha7betagal myoblasts, beta-gal FDG fluorescence, 48 h; Potency, µM (doses to about 38.3 µM), for inactives: at the highest dose activation, actives largely listed as activators; 350,000 tested, 0.064% active;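 also: 100% = response of the positive control SU9516; nearly all actives have a fitted effect of over 60% in size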
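Alpha7betagal+/- myoblasts (passage 13) were plated 16-24 hr, then exposed to compounds (1:260 dilution of DMSO stock) for 48 hours at 37C. After MPER lysis, β-galactosidase reporter activity was read as FDG fluorescence (ex 480/em 540) after 30 minutes.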
GLP1R cytotox: cytotoxic in the GLP-1 receptor inverse agonist counter-screen; HEK293 cAMP-luciferase reporter cells, luminescence, 24 h; Potency, µM (doses to about 38.3 µM), inactives show at the highest dose activity change, negative = inhibition, hits mostly inhibitors; 410,000 tested, 0.13% active; AID 624418;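 also: loss of luciferase light is scored as toxicity; % is scaled to controls: 0 for no effect and ±100 for the full control effect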
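Cells in DMEM/10% Nu serum/1% pen-strep, 1536-well format. Pre-incubated 12 h, dosed with 23 nL compound, incubated a further 24 h. Luciferase detection, 12 min at room temp, luminescence.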
GLP-1R agonist: GLP-1 receptor (human) agonism. 380,000 tested, 0.007% active. Potency, µM (top dose mostly 45.6 µM), inactives show at the top dose activation, most hits filed as activators. P43220. HEK293 GLP-1R CRE-luciferase, luminescence, 4-6 h; cells express a hypersensitive GLP-1R form; also: % of control where 0% means no effect
* = called active by the depositor; [ ] = remark or other dose. Hits are enriched below; roughly 2.7% of the tested compounds scored in any of these assays. Calls follow the shape of the dose curve; as a rule, active = well fitted curve in the direction sought with a large enough effect; inconclusive = small, poorly fitted or top-dose-only effect, or another doubt; inactive = no such curve, though single readings can be large; an effect the other way counts as inactive or inconclusive. Potency is read from the fitted curve at half-maximal effect.

CC[C@@H](C)[C@H](CN[C@H](CNC)C(C)C)NC[C@@H](C)c1ccc(CC(C)C)cc1 was read as BRCA1 expr up -35%, GLP-1R inv ag inconclusive, Integrin act MD -52%, GLP1R cytotox 11µM* and GLP-1R agonist 0%.
For Cc1ccc2[nH]c(=O)c(CN(CCCO)Cc3nnnn3Cc3ccco3)cc2c1 the results were BRCA1 expr up 14%.
CCOc1ccc(S(=O)(=O)NC2CCCCC2C)cc1 (stereo not given) was read as BRCA1 expr up -2%, GLP-1R inv ag 10µM*, Integrin act MD 16%, GLP1R cytotox 4% and GLP-1R agonist -3%.
Screening O=c1cc(-c2ccccc2)n2c(SCc3ccc(F)cc3)nnc2[nH]1 returned GLP-1R inv ag 9% and GLP1R cytotox -2%.
For CCc1ccccc1N1C(=O)N(Cc2ccc(C#N)cc2)c2ccccc2S1(=O)=O the results were BRCA1 expr up -23%, GLP-1R inv ag -13%, GLP1R cytotox -18% and GLP-1R agonist 0%.
Screening CC1(C#N)c2ccccc2C(Br)=CN1C(=O)c1ccccc1 (stereo not given) returned BRCA1 expr up -2%, GLP-1R inv ag -7%, Integrin act MD 4%, GLP1R cytotox 5% and GLP-1R agonist 10%.
Cc1cc(C)nc(NC(=O)Nc2ccc(F)cc2F)n1 was read as BRCA1 expr up 4µM*, GLP-1R inv ag 11%, Integrin act MD 26%, GLP1R cytotox -21% and GLP-1R agonist -1%.
For CCN(C(=O)c1cc2c(s1)-c1c(C)cccc1OC2)c1ccccc1F the results were GLP-1R inv ag inconclusive and GLP1R cytotox 11%.
Screening C=C1C=C(C(F)F)n2ncc(C(=O)NCc3ccc(F)cc3)c2N1 returned BRCA1 expr up -5%.
`Cc1ccc(S(=O)(=O)N2CCC(C(=O)Nc3cc(C(F)(F)F)ccc3N3CCOCC3)CC2)cc1C` gave BRCA1 expr up -26%, GLP-1R inv ag 13µM*, Integrin act MD -16%, GLP1R cytotox -10% and GLP-1R agonist 6%.
`O=C1C(Cc2ccccc2)NC(=S)N1Cc1ccccc1` (stereo not given) gave BRCA1 expr up -19%, GLP-1R inv ag inconclusive, Integrin act MD -3%, GLP1R cytotox 4% and GLP-1R agonist 3%.
`Ic1ccc(Nc2nc(NCCN3CCOCC3)nc(N3CCCC3)n2)cc1` gave BRCA1 expr up -33%.
`O=C(NNc1ncnc2c1cnn2-c1ccccc1)c1cccc(Cl)c1` gave GLP-1R inv ag 6% and GLP1R cytotox 1%.
O=C(NCCNCCO)c1c(O)c2cccc3c2n(c1=O)CCC3 was read as BRCA1 expr up 16%, GLP-1R inv ag inconclusive, Integrin act MD -32%, GLP1R cytotox -3% and GLP-1R agonist -3%.
Cc1cc(N)c2cc(NC(=O)/C=C/c3ccccc3Cl)ccc2n1 was read as BRCA1 expr up -76%, GLP-1R inv ag 11µM*, Integrin act MD -62%, GLP1R cytotox -20% and GLP-1R agonist -7%.
CC(C)(C)OC(=O)N(Cc1ccccc1)Cc1cccc(OCc2cccc(NC(=O)C3CC3)c2)c1 was read as BRCA1 expr up -52%, GLP-1R inv ag 10µM*, Integrin act MD -19%, GLP1R cytotox 12% and GLP-1R agonist 0%.
CCOC(=O)c1cc(NC(=O)c2ccc(F)cc2)c(=O)n2c1oc1ccc(Cl)cc12 was read as BRCA1 expr up 15%, GLP-1R inv ag 4%, GLP1R cytotox -3% and GLP-1R agonist -8%.
For O=C1Cc2ccccc2C1=C1C=c2ccccc2=C1 the results were BRCA1 expr up -25%.
For Cc1ccc(Sc2ccc(NC(=O)CCN3C(=O)NC4(CCCC4)C3=O)cc2)c(C)c1 the results were BRCA1 expr up -29%, GLP-1R inv ag 11µM*, Integrin act MD 7%, GLP1R cytotox -25% and GLP-1R agonist 9%.
Screening COc1cc2c(c(OC)c1OC)-c1c(cc3c(c1OC)OCO3)CC(C)C(C)(O)C2 (stereo not given) returned GLP-1R agonist -3%.
COC(=O)c1ccc(N/C=C\C(=O)c2ccc3c(c2)OCO3)cc1 was read as BRCA1 expr up inconclusive, GLP-1R inv ag 50%[7.66 µM], Integrin act MD 15%, GLP1R cytotox 8%[7.66 µM] and GLP-1R agonist 5%.
`C=CCNc1nc(NC2CCN(C)CC2)c2cc(OC)c(OC)cc2n1` gave BRCA1 expr up -3%.
`COc1ccc(-c2cccc(NS(=O)(=O)c3ccc(NC(C)=O)cc3)c2)nn1` gave GLP-1R inv ag 4% and GLP1R cytotox 19%.
Screening CCN(c1ccccc1)S(=O)(=O)c1ccc(N2CCN(c3ccc(O)cc3)CC2)nc1 returned BRCA1 expr up -89%, GLP-1R inv ag 4.5µM*, Integrin act MD -2%, GLP1R cytotox -26% and GLP-1R agonist 4%.
Cc1oc(-c2ccc(-c3ccccc3)cc2)nc1CN1CCN(CC(=O)N(C)C)CC1 was read as BRCA1 expr up 8.9µM*, GLP-1R inv ag 43%, Integrin act MD -21%, GLP1R cytotox -11% and GLP-1R agonist 35%.
CSCCC(NS(=O)(=O)c1ccc2c(c1)oc(=O)n2C)C(=O)N1CCN(c2cc(Cl)ccc2C)CC1 (stereo not given) was read as GLP-1R inv ag inconclusive and GLP1R cytotox -9%.
`COc1ccc(OC)c(C2C(C(=O)Nc3ccccc3OC)=C(C)Nc3c(C(=O)Nc4ccc(F)cc4)cnn32)c1` (stereo not given) gave GLP-1R inv ag -28% and GLP1R cytotox -3%.
Clc1ccccc1CSc1nnc(-c2ccncc2)o1 was read as BRCA1 expr up 8.9µM*, GLP-1R inv ag 4%, Integrin act MD -29%, GLP1R cytotox -1% and GLP-1R agonist 5%.
Screening Cc1oc(-c2ccc(C(=O)N(C)Cc3ccccc3)cc2)nc1CN1CCc2ccccc21 returned BRCA1 expr up -25%, GLP-1R inv ag 11µM*, GLP1R cytotox 0% and GLP-1R agonist 13%.
`CCc1cccc(NC(=O)CN(C)S(=O)(=O)c2ccc3c(c2)CCCN3C(C)=O)c1` gave GLP-1R inv ag 7% and GLP1R cytotox -17%.
For c1ccc(-n2nnc(-c3nccs3)n2)cc1 the results were BRCA1 expr up 2.8µM*, GLP-1R inv ag 8%, Integrin act MD 10%, GLP1R cytotox 5% and GLP-1R agonist -3%.
Screening COc1ccc(-c2nn3c(C4CCCCC4)nnc3s2)cc1OC returned BRCA1 expr up -3%, GLP-1R inv ag 0%, Integrin act MD -28%, GLP1R cytotox -7% and GLP-1R agonist 2.5µM*.
`Cc1ccc(C)c(C(=O)Nc2cc(C)nn2-c2nc(C)cc(C)n2)c1` gave BRCA1 expr up -19%, GLP-1R inv ag inconclusive, Integrin act MD inconclusive, GLP1R cytotox 1.8µM* and GLP-1R agonist 6%.
